KB-V1 cytotox – KB-V1 MDR subline cytotoxicity | 3.4% of 400,000 active | KB-V1 MDR cells viability, CellTiter-Glo, 72 h | Potency, µM (titrated, usually from 46.1 µM), actives largely listed as cytotoxic | AID 1347076; further: nearly all actives have a fitted effect of over 60% in size
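In this primary screen, KB-V1 cells overexpressing P-gp are incubated with library compounds (lowest to highest concentration) for 72 h at 37 degrees C before a luminescent ATP viability read.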
TDP1 cell CPT – growth inhibition of DT40 Tdp1-/-;hTDP1 cells with camptothecin (screen for TDP1 inhibitors). chicken DT40 Tdp1-/-;hTDP1 cells + 20 nM CPT, ATP luminescence, 48 h. Potency, µM (series often up to 46.2 µM), inactives show top-dose activity change, negative = growth inhibition, hits mostly inhibitors. AID 686979. 12% of 420,000 active; further: nearly all actives have a fitted effect of over 55% in size
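Chicken DT40 Tdp1-/- cells complemented with human TDP1, 400 cells/well, exposed to compounds plus 20 nM camptothecin for at least 48 h at 37 C; viability read as ATP content by CellTiter-Glo luminescence.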
DT40 TDP1 no CPT – qHTS for Inhibitors of human tyrosyl-DNA phosphodiesterase 1 (TDP1): qHTS in cells in absence of CPT; DT40 Tdp1-/- hTDP1 cells, no CPT, ATP luminescence, 48 h; Potency, µM (doses to about 46.2 µM), for the others: top-dose activity change, negative = growth inhibition, most hits filed as inhibitors; 15% of 420,000 active; AID 686978, 2013; further: nearly all actives have a fitted effect of over 55% in size
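Cells were dispensed at 400 per well, compounds added by pin tool, plates incubated ≥48 hr at 37 °C, then CellTiter-Glo added for 30 min at room temperature before luminescence reading. Line: DT40 Tdp1-/- complemented with hTDP1; camptothecin omitted.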
HT1080-NT tox – kills 2HG-producing HT-1080-NT fibrosarcoma cells. HT-1080-NT fibrosarcoma viability, CellTiter-Glo ATP luminescence, 48 h. Potency, µM (doses to about 46.1 µM), for inactives: top-dose activity, negative = less viability, actives largely listed as cytotoxic. 1.6% of 360,000 active. AID 686970;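 further: NT is the 2HG producing partner of a matched IDH1 knockdown line; 0% = DMSO-treated cells and -100% = media-only wells without cells; nearly all actives have a fitted effect of over 55% in size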
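HT-1080-NT; 750 cells/well; 5% FBS RPMI; 48 h compound, 37 degrees C; CellTiter-Glo luminescence; curve fitting and curve-class assignment.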
HT1080 IDH1KD tx – HT-1080 IDH1 knockdown cell toxicity (counter line) | HT-1080 IDH1 knockdown viability, ATP luminescence, 48 h | Potency, µM (highest dose often 46.1 µM), for inactives: at the top dose activity, negative = toxicity, most hits filed as cytotoxic | 2% of 360,000 active;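 further: 0% = DMSO wells and -100% = cell-free medium wells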
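Knockdown cells (IDH1KD HT-1080) received compounds 2 h after plating at 750 cells/well and were kept 48 h at 37 °C in 5% FBS RPMI. A CellTiter-Glo luminescence read gave % activity for curve fitting.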
KB-3-1 tox – kills parental KB-3-1 adenocarcinoma cells; Potency, µM (top dose mostly 46.1 µM), most hits filed as cytotoxic; 1.4% of 400,000 active; KB-3-1 viability, CellTiter-Glo ATP luminescence, 72 h; further: nearly all actives have a fitted effect of over 60% in size
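Here the drug-naive KB-3-1 line serves as comparator for MDR sub-line selectivity; cells received compound titrations, 72 h at 37 °C, then CellTiter-Glo readout.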
The depositor's hits bear a star; i = inactive; ? = inconclusive; . = no result given; ! = a repeat was not active; [ ] = another dose, or the depositor's remark. A selection: hits, their analogues and other compounds. The true share with any hit is near 19%. The call rests on the fitted dose curve; in most records, active means well fitted curve in the direction sought with a large enough effect; inconclusive means small, poorly fitted or top-dose-only effect, or another doubt; inactive means no such curve, though single readings can be large; an effect the other way counts as inactive or inconclusive. Unless noted, on the % scale 0 is the no-effect control and ±100 the full control effect; potency means the concentration at half of the fitted maximal effect.

SMILES	KB-V1 cytotox	TDP1 cell CPT	DT40 TDP1 no CPT	HT1080-NT tox	HT1080 IDH1KD tx	KB-3-1 tox
COc1ccc(N2C(=NC(=O)CC3CCCCC3)SC3CS(=O)(=O)CC32)cc1 (stereo not drawn)	i	-24%	1%	0%	15%	i
COc1ccc(CNC(=O)c2cc(Nc3ccc(OC)cc3OC)nc3ccccc23)cc1	i	?	?	.	.	i
CC(C)[C@H](N[C@@H](C)c1ccccc1)c1c(O)ccc2ccccc12	i	-18%	-13%	1%	2%	i
C(=N\Nc1nc2ccccc2[nH]1)/c1ccc2c(c1)OCCO2	i	?	?	-8%	?	?
O=S1(=O)CCOC[C@H](CC2CCCCC2)N1Cc1cccc(C(F)(F)F)c1	13µM*!	?	18µM*	-16%	0%	?
CC(NCc1cccnc1)c1ccccc1 (stereo not drawn)	i	8%	-18%	2%	2%	i
CCCOc1ccc2c3c(c(=O)oc2c1OCCC)CCCC3	i	?	?	-11%	-28%	i
Cc1ncc(CN2CCCC(C(=O)Nc3ccc(-c4cccc(F)c4)cc3)C2)s1 (stereo not drawn)	i	?	?	-14%	1%	i
O=C(C[n+]1cc(-c2ccc(Cl)c(Cl)c2)n2c1CCC2)OCc1ccccc1	?	-13%	-14%	4%	12%	i
CCN(CC)C(=O)CSc1nnc(-c2ccccc2)c(-c2ccccc2)n1	3.3µM*	1%	?	11%	17%	i
C=CCN(c1ccccc1)S(=O)(=O)c1cccc(C(=O)N2CCCC2)c1	i	16µM*	18µM*	1%	8%	i
N#C/C(=C(/O)COC(=O)c1ccccc1O)c1nc2ccccc2s1	?	-26%	16µM*	-12%	12%	i
Cc1cc(Oc2ccc(-c3ccccc3)cc2)n2ncnc2n1	i	18µM*	-25%	-30%	?	i
CC(C)(C)c1ccc(O)c(O)c1	i	34µM*	?	?	?	?
CCN1C(=O)N2C[C@H]3CON(C)[C@H]3C[C@H]2c2ccccc21	i	-12%	-1%	10%	15%	i
O=c1ccn(Cc2ccccc2)c(SCc2ccccc2)n1	i	-4%	?	6%	9%	i
COc1ccc(CNC(=O)COC(=O)c2ccc(F)c(S(=O)(=O)N3CCCCC3)c2)cc1OC	i	-17%	5%	14%	11%	i
C/C(=C\C(=O)Nc1nccs1)c1ccccc1	?	-16%	-11%	-29%	-30%	i
CCN(C(=O)COC(=O)/C(=C/c1ccccc1)n1nnnc1C)C1CCCCC1	?	?	23µM*	?	-27%	i
O=C(NCC1CC1)c1ccc2sc([C@@H]3O[C@H](CO)[C@H](O)[C@H](O)[C@H]3O)nc2c1	i	-23%	1%	8%	24%	i
COc1cc(CN2CCNC(=O)C2CC(=O)N(C)Cc2ncc[nH]2)cc(OC)c1 (stereo not drawn)	?	19%	-4%	-9%	6%	i
COc1ccc(-c2cc3c(=O)n(CC(=O)Nc4ccc(Cl)cc4)nc(C)n3n2)cc1	i	-22%	21%	-4%	-5%	i
O=C(NC1CC1)c1ccc(Cn2c(SCc3cccc(F)c3)nc3cccnc32)cc1	.	?	8.2µM*	.	.	.
Cc1ccc(C(NC(=O)Nc2ccccn2)C(Cl)(Cl)Cl)cc1F (stereo not drawn)	i	?	21µM*	6%	13%	i
CCOC(=O)C1CCN(Cc2cccc(OCc3ccccc3)c2)CC1	i	-16%	-4%	-3%	-9%	i
SMILES	KB-V1 cytotox	TDP1 cell CPT	DT40 TDP1 no CPT	HT1080-NT tox	HT1080 IDH1KD tx	KB-3-1 tox
Cc1noc(C)c1COc1cccc(C(=O)NCCc2c[nH]c3ccccc23)c1	?	13µM*	21µM*	?	?	i
CCC(C)NC(=O)C1CCN(S(=O)(=O)c2ccc3c(ccn3CC)c2)CC1 (stereo not drawn)	i	-11%	-18%	.	.	i
COc1cccc(-c2ccc(NC(=O)C3CCCN(Cc4ccccn4)C3)cc2)c1 (stereo not drawn)	i	?	?	-6%	-2%	i
Cc1nc2c(-c3ccc(F)cc3)c(C)nn2c(C)c1CCC(=O)NC(C)CCc1ccco1 (stereo not drawn)	i	23µM*	23µM*	-16%	-23%	i
CCCCCCCCN1C(=O)[C@H](CC(=O)NCCCOC)C[C@@]2(C(=O)OCC)CCCC=C12	?	23µM*	12µM*	?	?	?
C#CCN(C[C@@H]1[C@@H](OC(=O)NCc2ccco2)[C@@H](OC(=O)NCc2ccco2)CN(C(=O)OC(C)C)N1C(=O)OC(C)C)S(=O)(=O)c1ccc(C)cc1	?	15µM*	9.2µM*	-14%	-5%	?
CN(C(=O)c1cccc(NC(=O)Cc2ccc(NC(=O)C3CCCN(C(=O)c4ccccc4)C3)cc2)c1)C1CCCC1 (stereo not drawn)	i	?	?	8%	7%	i
O=C(NC(=S)NNC(=O)[C@H]1C[C@@H]1c1ccccc1)c1ccc(F)cc1	i	15µM*	13µM*	-26%	?	?
CC(=N\Nc1ccc(Cl)cc1)/C(=N/O)C(=O)Nc1ccccc1	i	-9%	-20%	-25%	-2%[9.24 µM]	i
Cc1ccc(S(=O)(=O)c2nc(S(C)(=O)=O)sc2N(C)C)cc1	i	-9%	-9%	17%	6%	i
Fc1ccc(-c2cc(-c3ccc(F)cc3)c3c(n2)-c2cc(F)ccc2OC3)cc1	i	?	-21%	.	.	i
c1ccc2c(N3CCCCCC3)nc(-c3ccncc3)nc2c1	18µM*	?	23µM*	-5%	?	i
CCc1nc2nc(C)cc(Nc3cc(C)ccc3C)n2n1	i	?	18µM*	.	.	i
COc1ccc(-c2noc(-c3ccc(N4CCCC4)c([N+](=O)[O-])c3)n2)cc1	i	-21%	-22%	.	.	i
CCNC(=S)NNC(=O)c1csc2c1CCCC2	26µM*	-4%	-14%	-25%	?	i
COc1ccccc1C(=O)N=Nc1c(O)[nH]c2ccc([N+](=O)[O-])cc12	?	?	23µM*	4%	2%	i
Cc1cccc(-c2nc(CN3CCCC(C(=O)NC4CCCCCC4)C3)c(C)o2)c1 (stereo not drawn)	21µM*	21µM*	18µM*	20µM*	?	i

Screens deposited in PubChem by National Center for Advancing Translational Sciences (NCATS).
